Holding throughout (experiment): NCI-60 one-dose screen, 48 h (100 = growth as untreated, 0 = no growth, -100 = all killed)
In one experiment the test system is SK-MEL-2 melanoma. The note with it: 10 µM unless noted.
In the next experiment the test system is EKVX NSCLC. The note with it: 10 µM unless noted.
The next experiment concerns SN12C renal. As to conditions: 10 µM unless noted.
For the next experiment, the system named is UO-31 renal. As to conditions: 10 µM unless noted.
The test system of another experiment is TK-10 renal. As to conditions: 10 µM unless noted.
The next experiment deals with ACHN renal. The note with it: 10 µM unless noted.
The subject of a further experiment is CAKI-1 renal. As to conditions: 10 µM unless noted.
The subject of another experiment is A498 renal. As to conditions: 10 µM unless noted.
For a further experiment, the system named is CCRF-CEM leukemia. The note with it: 10 µM unless noted.
Another experiment deals with MOLT-4 leukemia. As to conditions: 10 µM unless noted.
A further experiment concerns SR leukemia. As to conditions: 10 µM unless noted.
A further experiment concerns RPMI-8226 leukemia. As to conditions: 10 µM unless noted.
A further experiment has as its system OVCAR-8 ovarian. The note with it: 10 µM unless noted.
The next experiment has as its system OVCAR-5 ovarian. The note with it: 10 µM unless noted.
The subject of the next experiment is OVCAR-4 ovarian. As to conditions: 10 µM.
For a further experiment, the system named is IGROV1 ovarian. The note with it: 10 µM unless noted.
A further experiment concerns OVCAR-3 ovarian. As to conditions: 10 µM unless noted.
The test system of a further experiment is HS 578T breast. As to conditions: 10 µM unless noted.
The test system of a further experiment is NCI/ADR-RES ovarian. The note with it: 10 µM unless noted.

The structures appear in SMILES notation. Compounds without any hit were thinned out: in the full panel of roughly 83,000, 20% have a hit.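 Step 1: grow cells in 96-well plates. Step 2: add test compound at a single concentration. Step 3: incubate 48 h. Step 4: record percent growth.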 Unmarked numbers belong to inactive results. Activity calls are given as the source filed them. Rule for the calls: active = growth percent below 10; inactive = the rest.

The values that follow come from PubChem BioAssay (NCI).

As for `COc1cc(-c2cc(-c3ccc(Nc4ncnc5cc(Cl)ccc45)cc3)nc(N3CCCCC3)n2)cc(OC)c1OC`, the growth was 91% with SK-MEL-2 melanoma; 102% with EKVX NSCLC; 90.9% in the experiment with SN12C renal; 80% in the experiment with UO-31 renal; 111% in the experiment on TK-10 renal; 96.8% in the experiment on ACHN renal. Also, the growth is 93.1% in the experiment on CAKI-1 renal; 89.5% in the experiment on A498 renal; 107% in the experiment with CCRF-CEM leukemia; 90.8% in the experiment with MOLT-4 leukemia; 90.9% in the experiment on SR leukemia; 109% in the experiment on RPMI-8226 leukemia. The growth was 88.9% in the experiment with OVCAR-8 ovarian; 96.1% in the experiment with OVCAR-5 ovarian; 106% in the experiment with OVCAR-4 ovarian; 90.5% in the experiment on IGROV1 ovarian; 107% in the experiment on OVCAR-3 ovarian; 98.7% in the experiment with HS 578T breast. Further, the growth in the experiment on NCI/ADR-RES ovarian was 104%.

As for `COc1ccc(NC(=S)NNc2ccc(-c3ccc(OC)c(OC)c3)nn2)cc1`, the growth in the experiment with SK-MEL-2 melanoma was 106%; in the experiment with EKVX NSCLC, 104%; with SN12C renal it was 100%; in the experiment on UO-31 renal, 83.3%; in the experiment on TK-10 renal, 105%; in the experiment with ACHN renal it was 102%. Further, the growth was 77% in the experiment on CAKI-1 renal; 83.4% with A498 renal; 103% with CCRF-CEM leukemia; 96.3% with MOLT-4 leukemia; 98.1% in the experiment on SR leukemia; 103% with RPMI-8226 leukemia. Further, the growth in the experiment with OVCAR-8 ovarian was 101%; in the experiment with OVCAR-5 ovarian it was 103%; in the experiment with OVCAR-4 ovarian, 100%; with IGROV1 ovarian, 103%; in the experiment with OVCAR-3 ovarian, 110%; in the experiment on HS 578T breast, 95.8%. Also, the growth in the experiment with NCI/ADR-RES ovarian was 111%.

For the molecule `CC(C)(C)c1cc(C(=O)Nc2cc3ccccc3cc2C(=O)NCCN)cc(C(C)(C)C)c1`, the growth is -48.8% (active) with SK-MEL-2 melanoma; -72.9% (active) in the experiment with EKVX NSCLC; -64.8% (active) in the experiment with SN12C renal; -85.6% (active) with UO-31 renal; -85.9% (active) with TK-10 renal; -92.3% (active) in the experiment with ACHN renal. In addition, the growth with CAKI-1 renal was -84.4% (active); with A498 renal it was -90.7% (active); in the experiment on CCRF-CEM leukemia, -49.6% (active); with MOLT-4 leukemia, -38.6% (active); with SR leukemia, -58.9% (active); in the experiment with RPMI-8226 leukemia, -47.8% (active). Further, the growth is -37.1% (active) with OVCAR-8 ovarian; -58.4% (active) with OVCAR-5 ovarian; -81.6% (active) with OVCAR-4 ovarian; -55% (active) in the experiment with IGROV1 ovarian; -96% (active) in the experiment with OVCAR-3 ovarian; -36.6% (active) in the experiment with HS 578T breast. Moreover, the growth in the experiment with NCI/ADR-RES ovarian was -62.3% (active).

As for `CC(C)CSc1ncnc2nc[nH]c12`, the growth in the experiment with SK-MEL-2 melanoma was 107%; in the experiment on EKVX NSCLC, 95.3%; in the experiment on SN12C renal it was 94.7%; with UO-31 renal, 93.9%; in the experiment with TK-10 renal, 82.4%; in the experiment on ACHN renal, 90.3%. Moreover, the growth with CAKI-1 renal was 98.6%; in the experiment with A498 renal it was 87.5%; in the experiment with CCRF-CEM leukemia it was 86.8%; in the experiment with MOLT-4 leukemia it was 128%; in the experiment on SR leukemia, 119%; in the experiment on RPMI-8226 leukemia, 71.4%. The growth is 104% in the experiment on OVCAR-8 ovarian; 86.6% with OVCAR-5 ovarian; 100% in the experiment on OVCAR-4 ovarian; 67.1% with IGROV1 ovarian; 103% in the experiment with OVCAR-3 ovarian; 116% in the experiment with HS 578T breast. Besides, in the experiment on NCI/ADR-RES ovarian, the growth was 100%.

Turning to `CNC(=O)c1cc(Oc2ccc3nc(NC(=O)c4ccc5ncccc5c4)sc3c2)ccn1`, the growth was 86.2% with SK-MEL-2 melanoma; 87.5% with EKVX NSCLC; 92.6% in the experiment on SN12C renal; 77% in the experiment with UO-31 renal; 90.5% in the experiment with TK-10 renal; 102% with ACHN renal. The growth with CAKI-1 renal is 89.9%; with A498 renal it was 88.3%; with CCRF-CEM leukemia, 91%; in the experiment on MOLT-4 leukemia it was 94.2%; in the experiment with SR leukemia, 88.8%; in the experiment with RPMI-8226 leukemia it was 71.9%. The growth in the experiment on OVCAR-8 ovarian is 100%; in the experiment on OVCAR-5 ovarian, 106%; in the experiment on OVCAR-4 ovarian it was 87.4%; in the experiment with IGROV1 ovarian, 93.3%; in the experiment on OVCAR-3 ovarian, 98.9%; with HS 578T breast, 108%. Further, the growth in the experiment on NCI/ADR-RES ovarian is 88.8%.

`O=C(NNc1ccc(-c2ccccc2)nn1)c1ccc(F)cc1`: the growth with SK-MEL-2 melanoma is 108%; with EKVX NSCLC it was 78.4%; in the experiment on SN12C renal it was 95.1%; in the experiment on UO-31 renal, 80.8%; in the experiment with TK-10 renal, 82.9%; in the experiment with ACHN renal, 90.9%. Besides, the growth is 61.8% in the experiment on CAKI-1 renal; 67.6% in the experiment on A498 renal; 108% with CCRF-CEM leukemia; 96.2% with MOLT-4 leukemia; 92% in the experiment with SR leukemia; 99.7% in the experiment with RPMI-8226 leukemia. Besides, the growth in the experiment on OVCAR-8 ovarian was 98.6%; in the experiment with OVCAR-5 ovarian, 94.2%; with OVCAR-4 ovarian, 94.8%; in the experiment with IGROV1 ovarian it was 97%; with OVCAR-3 ovarian, 103%; with NCI/ADR-RES ovarian, 93.3%.

In the case of `COc1c(B(O)O)cccc1-c1nc2ccc3[nH]ncc3c2c2c1CCC2`, the growth was 58.2% with SK-MEL-2 melanoma; 47.9% in the experiment with EKVX NSCLC; 74.3% in the experiment with SN12C renal; 23.5% with UO-31 renal; 36.4% with TK-10 renal; 36.4% in the experiment with ACHN renal. Moreover, the growth in the experiment on CAKI-1 renal is 16.6%; in the experiment with A498 renal it was 34.7%; in the experiment with CCRF-CEM leukemia, 64.2%; in the experiment with MOLT-4 leukemia it was 61.6%; in the experiment on SR leukemia, 67.8%; in the experiment on RPMI-8226 leukemia, 60.1%. Further, the growth with OVCAR-8 ovarian is 61.2%; in the experiment on OVCAR-5 ovarian, 89.9%; in the experiment with OVCAR-4 ovarian, 80.7%; with IGROV1 ovarian, 42%; in the experiment on OVCAR-3 ovarian it was 89.8%; in the experiment on HS 578T breast, 17.7%. Also, in the experiment on NCI/ADR-RES ovarian, the growth was 81.4%.

On to `COc1ncc(-c2ccc3nccc(C#CCCCCC(=O)O)c3c2)cc1NS(=O)(=O)c1ccc(F)cc1F`, for which the growth with SK-MEL-2 melanoma is 31.3%; in the experiment with EKVX NSCLC, 22%; with SN12C renal, 40.8%; in the experiment on UO-31 renal, 12.5%; with TK-10 renal, 3.96% (active); in the experiment with ACHN renal, 32%. Further, the growth in the experiment on CAKI-1 renal was 14.1%; with A498 renal, -34.5% (active); with CCRF-CEM leukemia, 24.4%; in the experiment with MOLT-4 leukemia, 29%; with SR leukemia, 63.8%; in the experiment on RPMI-8226 leukemia, 47.4%. The growth with OVCAR-8 ovarian was 35.4%; in the experiment on OVCAR-5 ovarian, 22.7%; in the experiment with OVCAR-4 ovarian, 50.3%; in the experiment on IGROV1 ovarian, -13% (active); in the experiment on OVCAR-3 ovarian, 19.8%; in the experiment on HS 578T breast, -10.2% (active). In addition, the growth with NCI/ADR-RES ovarian is 56%.
